Experimental data reported in PubChem BioAssay AID1159580 (chemical genetic matrix, 2015).
Several values for one entry are separate records, joined by “and”; a condition that tells them apart may be missing. Equal entries are not always repeated. The campaign covered roughly 5,500 compounds. About 2,000 (36%) were called active. Roughly 18% stayed inconclusive and do not appear here. Cut-off read from the data, not from the text of the source: active = normalized growth mostly below about 0.91 (no sharp cut-off); inconclusive = no clear call, values can overlap the other calls; inactive = mostly above about 0.92. The list shows a part of the results.

Assay: chemical genetic growth profiling, strain panel (AID 1159580);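 note: tested at 20 µM; growth read once vehicle control cultures reached saturation at 30 °C; 1 = growth at the plate median or of vehicle wells; lower values mean less growth of the strain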
Conditions: S. cerevisiae deletion strains, growth OD

Measured: normalized growth

O=C(O)CN1C(=O)c2cccc3cccc(c23)C1=O
inactive: locus YAL013W, strain DEP1, active compounds read low 1 | locus YAL021C, strain ccr4, active compounds read low 0.956 | locus YAL026C, strain drs2, active compounds read low 0.987 | locus YAL030W, strain snc1, active compounds read low 0.986 | locus YBL061C, strain skt5, active compounds read low 0.973 | locus YBR009C, strain hhf1, active compounds read low 0.985 | locus YBR021W, strain FUR4, active compounds read low 1 | locus YBR023C, strain chs3, active compounds read low 0.976 | locus YBR171W, strain sec66, active compounds read low 0.968 | locus YBR229C, strain ROT2, active compounds read low 1.01 | locus YBR231C, strain swc5, active compounds read low 0.986 | locus YBR279W, strain paf1, active compounds read low 0.978 | locus YCL011C, strain gbp2, active compounds read low 0.975 | locus YCL016C, strain dcc1, active compounds read low 0.982 | locus YCL029C, strain bik1, active compounds read low 0.978 | locus YCL061C, strain MRC1, active compounds read low 0.985 | locus YCL069W, strain vba3, active compounds read low 0.99 | locus YCR088W, strain abp1, active compounds read low 1.01 | locus YDL005C, strain med2, active compounds read low 0.974 | locus YDL035C, strain GPR1, active compounds read low 0.994 | locus YDL040C, strain nat1, active compounds read low 0.982 | locus YDL074C, strain BRE1, active compounds read low 1.05 | locus YDL101C, strain DUN1, active compounds read low 1.01 | locus YDL134C, strain PPH21, active compounds read low 0.994 | locus YDL185W, strain tfp1, active compounds read low 0.964 | locus YDL192W, strain arf1, active compounds read low 0.991 | locus YDR001C, strain nth1, active compounds read low 0.979 | locus YDR069C, strain doa4, active compounds read low 0.993 | locus YDR101C, strain arx1, active compounds read low 0.998 | locus YDR137W, strain rgp1, active compounds read low 0.938 | locus YDR159W, strain sac3, active compounds read low 0.993 | locus YDR162C, strain NBP2, active compounds read low 0.982 | locus YDR195W, strain ref2 1.01 | locus YDR297W, strain sur2, active compounds read low 0.979 | locus YDR318W, strain mcm21, active compounds read low 0.978 | locus YDR334W, strain swr1, active compounds read low 0.967 | locus YDR335W, strain msn5, active compounds read low 0.985 | locus YDR388W, active compounds read low 0.994 | locus YDR392W, strain spt3, active compounds read low 0.811 | locus YDR502C, strain sam2, active compounds read low 0.998 | locus YEL003W, strain gim4, active compounds read low 0.99 | locus YEL037C, strain rad23, active compounds read low 0.982 | locus YEL061C, strain CIN8 (second series), active compounds read low 0.974 | locus YEL061C, strain CIN8, active compounds read low 1.01 | locus YER015W, strain faa2, active compounds read low 0.998 | locus YER016W, strain bim1, active compounds read low 0.996 | locus YER110C, active compounds read low 0.977 | locus YER111C, strain swi4, active compounds read low 0.975 | locus YER155C, strain BEM2 (second series), active compounds read low 0.954 | locus YER155C, strain BEM2, active compounds read low 0.999 | locus YER167W, strain BCK2, active compounds read low 0.991 | locus YFR010W, strain ubp6, active compounds read low 0.968 | locus YGL078C, strain dbp3, active compounds read low 0.986 | locus YGL086W, strain mad1, active compounds read low 1 | locus YGL167C, strain pmr1, active compounds read low 0.987 | locus YGL173C, strain kem1, active compounds read low 0.983 | locus YGL227W, strain vid30, active compounds read low 0.996 | locus YGL240W, strain doc1, active compounds read low 1 | locus YGL248W, strain PDE1, active compounds read low 1.02 | locus YGL253W, strain hxk2, active compounds read low 0.984 | locus YGR135W, strain pre9, active compounds read low 0.966 | locus YGR252W, strain gcn5, active compounds read low 1.04 | locus YHR013C, strain ard1, active compounds read low 0.909 | locus YHR027C, strain rpn1, active compounds read low 0.985 | locus YHR030C, strain SLT2, active compounds read low 0.99 and 0.965 | locus YHR079C, strain IRE1 (second series), active compounds read low 0.984 | locus YHR079C, strain IRE1, active compounds read low 0.972 | locus YHR094C, strain hxt1, active compounds read low 0.994 | locus YHR129C, strain ARP1, active compounds read low 0.994 | locus YHR142W, strain chs7, active compounds read low 0.944 | locus YHR200W, strain rpn10, active compounds read low 0.972 | locus YIL066C, strain RNR3, active compounds read low 1.01 | locus YIL073C, strain SPO22, active compounds read low 0.897 | locus YIL125W, strain kgd1, active compounds read low 0.989 | locus YIR030C, strain dcg1, active compounds read low 0.985 | locus YJL092W, strain hpr5, active compounds read low 0.981 | locus YJL095W, strain BCK1 (second series), active compounds read low 0.986 | locus YJL095W, strain BCK1, active compounds read low 1.04 and 0.965 | locus YJL115W, strain asf1, active compounds read low 0.982 | locus YJL129C, strain trk1, active compounds read low 0.988 | locus YJL134W, strain LCB3, active compounds read low 0.998 | locus YJL154C, strain vps35, active compounds read low 1.01 | locus YJL164C, strain tpk1, active compounds read low 0.989 | locus YJL166W, strain qcr8, active compounds read low 0.953 | locus YJL168C, strain set2, active compounds read low 0.993 | locus YJL187C, strain SWE1 (second series), active compounds read low 1.04 | locus YJL187C, strain SWE1, active compounds read low 0.976
